# Bioassay records from PubChem BioAssay.
# ANO1 activ: mouse TMEM16A channel activation, primary screen; HEK293 TMEM16A/YFP-H148Q/I152L, iodide quench fluorescence; active compounds read low; B-score at 10 µM; 340,000 compounds, 0.3% hits;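 active = fluorescence-ratio B-score plate-corrected deviation score at least 3 library SD below zero, with starting fluorescence score within 5 deviations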;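 note: channel opened by trigger with iodide after compound preincubation; score built on the fluorescence ratio of max minus min over baseline; more negative score means more quench and so TMEM16A activation or potentiation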
# PREPL inhibitor: inhibits the human prolyl oligopeptidase-like enzyme. Q4J6C6. recombinant PREPL, fluorescence polarization activity-based probe. inhibition, % at 5.96 µM. 320,000 compounds, 0.68% hits; in the data active = inhibition above about 43%;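 note: 0% = enzyme with DMSO and 100% = wells lacking enzyme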
# Target sequence (Q4J6C6 whole entry, looked up): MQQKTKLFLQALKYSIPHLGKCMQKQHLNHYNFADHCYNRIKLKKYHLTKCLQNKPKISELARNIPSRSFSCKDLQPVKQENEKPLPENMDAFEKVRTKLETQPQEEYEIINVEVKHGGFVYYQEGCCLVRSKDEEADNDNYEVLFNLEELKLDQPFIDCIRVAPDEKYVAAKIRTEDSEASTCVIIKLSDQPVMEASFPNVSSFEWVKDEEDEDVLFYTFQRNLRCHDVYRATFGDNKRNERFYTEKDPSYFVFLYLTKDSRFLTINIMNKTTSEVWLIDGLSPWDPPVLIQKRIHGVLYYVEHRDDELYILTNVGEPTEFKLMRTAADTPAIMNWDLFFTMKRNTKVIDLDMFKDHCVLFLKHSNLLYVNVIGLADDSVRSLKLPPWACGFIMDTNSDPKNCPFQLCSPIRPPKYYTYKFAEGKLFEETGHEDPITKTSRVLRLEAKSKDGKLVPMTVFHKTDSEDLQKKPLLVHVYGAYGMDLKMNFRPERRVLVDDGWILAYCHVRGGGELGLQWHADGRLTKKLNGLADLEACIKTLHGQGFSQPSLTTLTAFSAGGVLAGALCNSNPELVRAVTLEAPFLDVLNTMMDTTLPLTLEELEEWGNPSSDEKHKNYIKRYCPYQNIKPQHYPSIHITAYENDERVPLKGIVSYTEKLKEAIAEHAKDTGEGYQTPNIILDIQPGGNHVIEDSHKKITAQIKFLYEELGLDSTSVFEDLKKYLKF
# FID counter: counter-screen for HCV NS3 helicase inhibitors: DNA intercalator displacement; AID 1845; 290,000 compounds, 0.17% hits; inhibition, % at 7.9 µM; DNA fluorescent intercalator displacement, fluorescence; in the data active = inhibition above about 37%;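 note: 0% = vehicle and 100% = reference compound; higher means more ethidium bromide displaced from hairpin DNA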
# ANO1 block: inhibitors of mouse TMEM16A calcium-activated chloride channel; Q8BHY3; HEK293 TMEM16A/YFP iodide influx fluorescence, ionomycin; normalized B-score (activity score, 25-100; higher = stronger inhibition) at 10 µM; 310,000 compounds, 1.2% hits;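 active = ratio plate-corrected score three or more library SD toward inhibition, starting fluorescence score within five deviations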;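 note: score derived from kinetic fluorescence span divided by baseline fluorescence per well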
# PP1 counter: counter-screen for PP5 inhibitors: inhibitors of human PP1-alpha | AID 2235 | 320,000 compounds, 0.9% hits | inhibition, % at 6.7 µM | purified PP1alpha, OMFP fluorescence;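 active = inhibition above the mean inhibition of all tested compounds plus 3 SD, computed separately for each screening campaign, cut at about 15% in these data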
# PP5 primary: PP5 (human) phosphatase inhibition; AID 1987; purified PP5c, OMFP substrate fluorescence; P53041; 320,000 compounds, 0.18% hits; inhibition, % at 6.7 µM;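 active = inhibition above the campaign's mean inhibition across all tested compounds plus 3 SD, cut at about 9.5% in these data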;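 note: 0% = DMSO only and 100% = 100 µM cantharidin control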
# TMEM16A reconf: re-confirmation of mouse TMEM16A chloride channel inhibitors. shares compounds with ANO1 block. HEK293 TMEM16A/YFP-H148Q, iodide quench fluorescence; ionomycin added to raise cell calcium. inhibition, % at 10 µM. 2,300 compounds, 39% hits;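 active = mean duplicate percent inhibition, scaled so buffer wells are 0 and the reference blocker 100, over three buffer SD above buffer mean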
# HEK293 Ca mobil: alters calcium mobilization in TMEM16A HEK293 cells, counter-screen; shares compounds with ANO1 block; TMEM16A/YFP HEK293, Fluo4 calcium mobilization; calcium response (% of ionomycin), % at 10 µM; 2,300 compounds, 2% hits; AID 652231;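 active = duplicate-averaged calcium signal over 20% of the ionomycin maximum, relative to buffer baseline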;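 note: each well's signal is peak minus trough fluorescence divided by its pre-addition baseline; 0% = buffer wells and 100% = ionomycin wells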
# Parental YFP cnt: parental YFP-HEK293 iodide quench counter-screen activity | shares compounds with ANO1 block | ionomycin | YFP ratio F(max-min)/F0 at 10 µM | 2,300 tested, under 10 active | AID 652233;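 active = yellow fluorescent protein signal ratio exceeding the buffer control mean by over 5 SD of those controls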;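 note: ratio is mean of duplicate wells from kinetic YFP trace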
# ClC-1 inh: blocks the rat ClC-1 voltage-dependent chloride channel; shares compounds with ANO1 block; CHO ClC-1-YFP, iodide influx fluorescence quench; iodide control reads 0, buffer control 100; ratio percent, % at 10 µM; 2,300 tested, under 10 active; AID 652236;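 active = duplicate-mean ratio percent above the mean of iodide-only control wells, which defines zero, plus 5 of their SD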;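 note: higher percent means stronger block of ClC-1 iodide influx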
# Numbers without * were called inactive; i = inactive; · = not tested or not shown. Rows were chosen to be rich in hits. Some 2.7% of all compounds tested hit in one or more screens of this group.
SMILES,ANO1 activ,PREPL inhibitor,FID counter,ANO1 block,PP1 counter,PP5 primary,TMEM16A reconf,HEK293 Ca mobil,Parental YFP cnt,ClC-1 inh
COc1cccc(C(=O)/C(C#N)=N/Nc2cccc(-c3ccnc(C)n3)c2)c1,i,10,-10,100*,1,3,i,i,-1,-6
O=C(NCCc1cn2ccccc2n1)c1cc(COc2ccc3ncccc3c2)on1,i,-10,-3,100*,1,0,19%*,i,-1.1,-29
NC(=O)NC(=O)COC(=O)CCCc1c[nH]c2ccccc12,i,-7,-2,100*,-2,1,i,i,-1,-14
Cc1ccc(NC(=S)NNC(=O)c2ccc(N3CCOCC3)c([N+](=O)[O-])c2)cc1Cl,i,24,-12,25*,1,3,26%*,i,-1.1,-6
CNC(=S)N(Cc1ccc(OC)cc1)C1CC(=O)N(c2ccc(Cl)cc2)C1=O (stereo not drawn),i,-15,-4,i,1,3,28%*,i,-0.96,-4
CCN1CCC(O)(/C=C/c2ccc(C(C)C)cc2)C(C(=O)/C=C/c2ccc(C(C)C)cc2)C1 (stereo not drawn),i,·,·,·,·,·,·,·,·,·
Cc1ccc2c(cnn2C(=O)CCCC(=O)NCc2ccc(F)cc2)c1,i,-41,-35,i,2,4,·,·,·,·
O=C(Nc1ccccn1)c1cccnc1,i,2,-3,i,1,0,·,·,·,·
NNC(=O)c1nnsc1-c1csnn1,i,·,·,·,·,·,·,·,·,·
Cc1nc2cc(-c3ccsc3-n3c(C)ccc3C)[nH]n2c(=O)c1Cl,i,24,-13,100*,4,4,20%*,i,-0.91,-14
CNc1ccccc1C(C)(C)c1cc(-c2cc(C)cc(C)c2)no1,i,-7,-12,i,0,3,·,·,·,·
N#Cc1c(-c2cccc(Br)c2)cc(-c2cccnc2)nc1N,i,7,-6,25*,5,1,25%*,i,-0.99,-9
CCCn1c(N)c(N(CCOC)C(=O)c2cc3ccccc3cc2OC)c(=O)[nH]c1=O,i,7,·,·,0,1,·,·,·,·
Cc1sc2c(=O)n3c(nc2c1C(=O)NCCCN1CCOCC1)CCCCC3,i,11,11,100*,-2,-2,i,i,-0.95,-10
O=C(NNC(=S)Nc1ccc(Cl)c(Cl)c1)c1cccc([N+](=O)[O-])c1,i,17,-4,100*,7,3,78%*,i,-0.85,-14
CCN(C1CCCCC1)S(=O)(=O)c1cc(C)ccc1OC,i,-4,-26,i,-2,1,·,·,·,·
CC(C(=O)N1CCCC1)N1CCN(S(=O)(=O)c2ccccc2)CC1 (stereo not drawn),i,10,·,·,·,·,·,·,·,·
Cc1ccc(S(=O)(=O)N(Cc2ccc(F)cc2)Cc2ccco2)cc1,i,-4,-9,100*,3,3,i,i,-1.1,-10
COc1cc(Cl)ccc1OCc1cc(C(=O)N(C)Cc2cccc3cnccc23)no1,i,-17,-34,100*,6,4,25%*,i,-1.1,-13
CCc1nnc2sc(-c3ccc(NC(=O)CSc4ccc(Cl)cc4)cc3)nn12,i,-27,1,i,3,2,i,i,-1.1,0
CC(Oc1ccc(Cl)cc1Cl)C(=O)NNC(=O)c1cccnc1 (stereo not drawn),i,-3,-14,i,0,0,·,·,·,·
Cc1nnc(SCc2cccc(Oc3ccccc3)c2)n1N,i,5,-9,25*,-6,3,i,i,-1,-20
O=C(c1ccco1)N1CCN(C(=O)c2ccc(COc3ccc4c(c3)CCC4)o2)CC1,i,13,-39,i,-1,1,·,·,·,·
CN1/C(=C\C(=O)COC(=O)CNC(=O)c2ccc3ccccc3c2)C(C)(C)c2ccccc21,i,14,-20,i,6,6,30%*,i,-0.96,-16
CCCCNc1nc(Cl)nc(Nc2ccc(C)cc2)n1,i,0,·,i,2,0,·,·,·,·
SMILES,ANO1 activ,PREPL inhibitor,FID counter,ANO1 block,PP1 counter,PP5 primary,TMEM16A reconf,HEK293 Ca mobil,Parental YFP cnt,ClC-1 inh
O=C(CNC(=O)c1ccc(Cl)cc1)NCc1ccccn1,i,-2,·,·,-5,-1,·,·,·,·
Cc1ccc(S(=O)(=O)N2CCC(C(=O)NNC(=O)c3ccncc3)CC2)cc1,i,0,-2,i,-7,-4,·,·,·,·
NC(=O)c1ccsc1NC(=O)COC(=O)Cc1cccc2ccccc12,i,-29,-10,25*,-3,5,45%*,i,-0.72,-12
Cc1ccc(NS(=O)(=O)c2cc(C(=O)Nc3cccc([N+](=O)[O-])c3)ccc2C)cc1,i,-66,7,i,1,5,·,·,·,·
C#CCOCCOCCOCCNc1nc(N2CCN(C(=O)CCCCCCCCCCNC(=O)Cn3cc(C[C@@H](C)O)nn3)CC2)nc(N2CCN(C(=O)CCCCCCCCCCNC(=O)[C@@H](CCSC)n3cc(CCO)nn3)CC2)n1,i,12,·,i,6,2,·,·,·,·
O=C(Cn1cncn1)c1ccccc1Br,i,-8,-4,i,-1,2,·,·,·,·
O=C(Nc1ccc(Oc2cccnc2)nc1)c1ccc(C(F)(F)F)cc1,i,16,-17,25*,-4,-2,i,i,-0.97,-8
O=C(O)c1cc(=S)nc[nH]1,i,·,·,·,·,·,·,·,·,·
O=C(C1CCCCC1)N1CCN(c2ccnc3cc(Cl)ccc23)CC1,i,12,-19,25*,-6,0,18%*,i,-1,-14
C/C(=N\NC(=O)C1(C)CC1(Br)Br)c1cccc(NC(=O)c2ccc(C)o2)c1 (stereo not drawn),i,-4,-34,25*,-2,2,i,i,-1.1,-6
COCCN(C(=O)CCC(=O)Nc1nccs1)C(C(=O)NC(C)(C)C)c1ccc(F)cc1 (stereo not drawn),i,-2,-28,100*,-1,1,i,i,-1.1,0
